Reference: PubChem BioAssay
Activity calls are given as the source filed them.

Assays:
Albumin (Bos taurus) = Albumin (Bos taurus) (UniProt P02769); assay: compounds binding labelled BSA control protein – biochemical, small-molecule microarray, Alexa647 label, 635/667 nm fluorescence, artefact control for SMM control protein annotation, profiling panel (AID 1118); conditions: BSA-A647 binding, fluorescence 635 nm, higher = more signal;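 note: score merges 667 nm emission intensity and signal-to-noise per printed compound spot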
[1] = probe aXIP binding to arrayed compounds – biochemical, NeuroSMM set, 635/667 nm fluorescence, primary screen (AID 1119); conditions: small-molecule microarray, higher = more signal, called active from +8 up or from −8 down;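 note: probe is the protein aXip251-270 applied at 1 µg/mL to compound-printed slides; binding of probe to printed compounds measured as 667 nm fluorescence plus signal to noise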
[2] = probe aNOTCH3 binding on compound microarray – biochemical, small-molecule microarray, 635/667 nm fluorescence, primary screen (AID 1120); conditions: higher = more signal;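 note: probe is a biotin-tagged antibody raised against NOTCH3 rather than NOTCH3 protein; score merges spot fluorescence near 667 nm with spot signal to noise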
[3] = probe aNOTCH2 binding on compound microarray – biochemical, small-molecule microarray, 635/667 nm fluorescence, primary screen (AID 1121); conditions: higher = more signal;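 note: score merges feature fluorescence read at 667 nm with its signal to noise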
[4] = biological target: Carbonic anhydrase 2 (Homo sapiens) (UniProt P00918); assay: compounds binding carbonic anhydrase 2 – biochemical, small-molecule microarray, Alexa647-labelled CAII, profiling panel (AID 1122); conditions: CAII-A647 binding fluorescence, higher = more signal
[5] = COS7 lysate on small-molecule microarray, probe aHis, 635 nm (AID 1123); conditions: COS7 cell lysate, fluorescence, higher = more signal;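 note: z-score combines 667nm fluorescence intensity with signal-to-noise per printed compound spot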
[6] = probe aLAP1 signal on lysate-treated microarray – cell lysate, small-molecule microarray, COS7 lysate, primary screen (AID 1124); conditions: probe aLAP1, fluorescence, higher = more signal;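 note: lysate comes from COS7 cells expressing LAP1 and is applied at 0.3 µg/mL; score merges spot fluorescence near 667 nm with signal-to-noise over triplicate slides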
Sam68 (KHDRBS1) = assay: compounds binding KHDRBS1 protein – biochemical, small-molecule microarray, 635 nm fluorescence, primary screen (AID 1125); conditions: higher = more signal;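 note: score merges 667 nm channel intensity with signal to noise over triplicate slides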
[7] = test system: Chordin-like protein 2 (CHRDL2); assay: compounds binding chordin-like 2 – biochemical, small-molecule microarray, 635 nm fluorescence, primary screen (AID 1126); conditions: fluorescence 635 nm, higher = more signal;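 note: printed compound slides probed with Chrdl2 protein at 4 µg/mL for 1 h at 4 C; score merges 667 nm emission intensity with signal to noise over three replicate slides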
[8] = biological target: Concanavalin-A (Canavalia ensiformis) (UniProt P02866); assay: compounds binding concanavalin A lectin – biochemical, small-molecule microarray, Alexa647 label, 635 nm, artefact control for SMM control protein annotation, primary screen (AID 1127); conditions: ConA-A647 binding fluorescence, higher = more signal;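 note: z combines 667 nm emission intensity with signal-to-noise across three replicate slides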
[9] = compounds binding Alexa647 anti-His antibody – biochemical, small-molecule microarray, 635 nm fluorescence, artefact control for SMM control protein annotation, primary screen (AID 1128); conditions: higher = more signal;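 note: score merges feature fluorescence with signal-to-noise for each printed compound spot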
[10] = test system: Human papillomavirus type 1a E7 protein (residues 1-88); assay: HPV1a E7 small-molecule binders, primary screen, biochemical, small-molecule microarray, residues 1-88, 635 nm (AID 1129); conditions: small-molecule microarray binding, fluorescence 635 nm; higher = more signal
[11] = biological target: Focal adhesion kinase 1 (Homo sapiens) (UniProt Q05397); assay: PTK2 protein binding on printed compound slides – biochemical, small-molecule microarray, 635/667 nm fluorescence, BSA, DTT, primary screen (AID 1130); conditions: 635 nm fluorescence, higher = more signal;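 note: composite of spot emission at 667 nm and signal to noise over triplicate slides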
[12] = test system: Fibrinogen (Alexa647-labelled); assay: Alexa647-fibrinogen binding to printed small molecules – biochemical, small-molecule microarray, 635/667 nm fluorescence, artefact control for SMM control-protein annotation, profiling panel (AID 1131); conditions: fibrinogen-A647 binding fluorescence, higher = more signal;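 note: z-score merges 667 nm fluorescence with per-spot signal-to-noise over triplicate slides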
[13] = biological target: Follistatin (Homo sapiens) (UniProt P19883); assay: FST protein binding to printed compounds – biochemical, small-molecule microarray, 635/667 nm fluorescence, primary screen (AID 1132); conditions: 635 nm fluorescence, higher = more signal
[14] = biological target: Fibroblast growth factor 2 (Homo sapiens) (UniProt P09038); assay: basic fibroblast growth factor binding to printed compounds – biochemical, small-molecule microarray, 635/667 nm fluorescence, primary screen (AID 1133); conditions: FGF2, fluorescence 635/667, higher = more signal
[15] = JC-1 mitochondrial potential readout, lung cancer cells – cell-based, A549, JC-1 fluorescence, basal, 24 h, 100 nL, profiling panel (AID 1138); conditions: higher = more signal;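 note: A549 lung adenocarcinoma cells under basal conditions with no added stimulus; test concentration not given here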
Lefty1 = Lefty1 protein binding to printed compounds – biochemical, small-molecule microarray, 635/667 nm fluorescence, primary screen (AID 1139); conditions: fluorescence 635/667, higher = more signal
[16] = test system: wheat germ agglutinin (Triticum aestivum), Alexa647-labelled; assay: Alexa647-WGA lectin binding to printed small molecules – biochemical, small-molecule microarray, 635/667 nm fluorescence, artefact control for SMM control-protein annotation, profiling panel (AID 1140); conditions: WGA-A647 binding, 635 nm fluorescence, higher = more signal;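 note: score merges 667 nm feature emission with signal to noise over triplicate slides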
[17] = biological target: Luciferin 4-monooxygenase (Photinus pyralis) (UniProt P08659); assay: inhibition of purified Photinus pyralis luciferase – biochemical, luminescence, purified enzyme, 2006 set, primary screen (AID 1141); conditions: purified firefly luciferase, SteadyGlo luminescence, 30 min; higher = more signal, called active from +8 up or from −8 down;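 note: cell-free assay with purified firefly luciferase at 100 ng per well in PBS; test concentration not given here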
Chain of Luciferin 4-monooxygenase (Photinus pyralis) (P08659 whole entry, looked up): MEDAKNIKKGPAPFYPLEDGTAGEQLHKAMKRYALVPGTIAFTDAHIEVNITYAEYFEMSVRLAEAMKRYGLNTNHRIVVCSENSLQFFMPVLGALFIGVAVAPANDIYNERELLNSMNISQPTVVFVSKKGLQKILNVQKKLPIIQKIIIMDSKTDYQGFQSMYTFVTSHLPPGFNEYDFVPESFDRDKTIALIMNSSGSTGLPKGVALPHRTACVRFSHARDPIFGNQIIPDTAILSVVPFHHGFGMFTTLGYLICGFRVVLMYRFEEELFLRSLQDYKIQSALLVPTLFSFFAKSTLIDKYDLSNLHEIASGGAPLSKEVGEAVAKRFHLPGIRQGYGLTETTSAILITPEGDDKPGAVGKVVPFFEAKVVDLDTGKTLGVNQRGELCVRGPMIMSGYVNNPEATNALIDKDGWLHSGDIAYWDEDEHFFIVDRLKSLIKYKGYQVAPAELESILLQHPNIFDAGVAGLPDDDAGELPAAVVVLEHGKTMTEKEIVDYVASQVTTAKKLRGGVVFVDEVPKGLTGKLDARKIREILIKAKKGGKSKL

Chain of Fibroblast growth factor 2 (Homo sapiens) (P09038 whole entry, looked up): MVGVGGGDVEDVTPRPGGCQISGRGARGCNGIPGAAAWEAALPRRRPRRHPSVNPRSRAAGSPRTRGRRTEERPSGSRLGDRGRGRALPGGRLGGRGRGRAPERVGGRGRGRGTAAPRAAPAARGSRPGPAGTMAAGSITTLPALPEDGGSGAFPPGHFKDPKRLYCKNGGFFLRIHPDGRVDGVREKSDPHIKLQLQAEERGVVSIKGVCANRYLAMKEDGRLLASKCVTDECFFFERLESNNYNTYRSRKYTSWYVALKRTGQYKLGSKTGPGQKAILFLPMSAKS
Chain of Albumin (Bos taurus) (P02769 whole entry, looked up): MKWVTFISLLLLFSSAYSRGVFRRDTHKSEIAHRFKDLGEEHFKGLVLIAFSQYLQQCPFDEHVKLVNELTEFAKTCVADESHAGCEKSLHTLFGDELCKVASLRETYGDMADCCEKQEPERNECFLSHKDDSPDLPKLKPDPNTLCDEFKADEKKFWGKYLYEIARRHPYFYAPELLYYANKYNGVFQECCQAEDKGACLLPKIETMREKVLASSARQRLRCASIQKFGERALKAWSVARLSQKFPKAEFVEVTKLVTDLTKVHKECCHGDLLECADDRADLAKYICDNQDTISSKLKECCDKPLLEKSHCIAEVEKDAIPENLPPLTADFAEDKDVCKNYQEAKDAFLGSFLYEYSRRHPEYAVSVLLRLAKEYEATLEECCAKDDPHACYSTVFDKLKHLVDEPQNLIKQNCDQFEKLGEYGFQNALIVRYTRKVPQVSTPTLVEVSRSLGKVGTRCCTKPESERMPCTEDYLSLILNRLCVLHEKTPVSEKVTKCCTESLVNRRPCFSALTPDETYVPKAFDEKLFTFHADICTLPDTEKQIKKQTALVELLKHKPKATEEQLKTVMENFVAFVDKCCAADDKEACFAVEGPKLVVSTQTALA
Chain of Focal adhesion kinase 1 (Homo sapiens) (Q05397 whole entry, looked up): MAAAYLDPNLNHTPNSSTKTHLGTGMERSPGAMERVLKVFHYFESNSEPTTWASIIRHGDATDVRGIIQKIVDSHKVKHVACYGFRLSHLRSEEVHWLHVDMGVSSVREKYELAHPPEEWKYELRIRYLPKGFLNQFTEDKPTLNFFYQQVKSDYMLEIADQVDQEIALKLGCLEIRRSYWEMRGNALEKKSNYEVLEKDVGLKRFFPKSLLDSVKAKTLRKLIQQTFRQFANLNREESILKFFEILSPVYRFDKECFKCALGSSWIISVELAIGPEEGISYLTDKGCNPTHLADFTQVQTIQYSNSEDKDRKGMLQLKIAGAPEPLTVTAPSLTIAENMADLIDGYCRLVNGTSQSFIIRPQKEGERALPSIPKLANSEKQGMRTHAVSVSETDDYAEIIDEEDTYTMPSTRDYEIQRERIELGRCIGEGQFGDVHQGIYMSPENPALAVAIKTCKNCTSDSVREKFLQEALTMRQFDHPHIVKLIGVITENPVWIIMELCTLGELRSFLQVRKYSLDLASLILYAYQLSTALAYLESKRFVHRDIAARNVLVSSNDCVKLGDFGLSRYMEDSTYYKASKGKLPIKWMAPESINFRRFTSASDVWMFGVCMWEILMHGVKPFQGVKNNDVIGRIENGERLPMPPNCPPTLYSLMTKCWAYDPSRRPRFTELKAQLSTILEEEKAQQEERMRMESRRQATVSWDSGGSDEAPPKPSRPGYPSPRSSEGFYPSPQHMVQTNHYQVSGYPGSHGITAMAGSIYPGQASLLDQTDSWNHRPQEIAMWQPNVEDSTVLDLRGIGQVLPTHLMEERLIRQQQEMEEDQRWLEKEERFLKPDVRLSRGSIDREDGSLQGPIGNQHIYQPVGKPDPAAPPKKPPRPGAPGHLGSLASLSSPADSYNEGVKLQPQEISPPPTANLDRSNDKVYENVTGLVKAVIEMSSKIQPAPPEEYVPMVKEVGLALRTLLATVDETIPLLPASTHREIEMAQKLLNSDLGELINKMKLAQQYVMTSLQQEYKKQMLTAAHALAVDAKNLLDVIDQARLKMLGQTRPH
Chain of Concanavalin-A (Canavalia ensiformis) (P02866 whole entry, looked up): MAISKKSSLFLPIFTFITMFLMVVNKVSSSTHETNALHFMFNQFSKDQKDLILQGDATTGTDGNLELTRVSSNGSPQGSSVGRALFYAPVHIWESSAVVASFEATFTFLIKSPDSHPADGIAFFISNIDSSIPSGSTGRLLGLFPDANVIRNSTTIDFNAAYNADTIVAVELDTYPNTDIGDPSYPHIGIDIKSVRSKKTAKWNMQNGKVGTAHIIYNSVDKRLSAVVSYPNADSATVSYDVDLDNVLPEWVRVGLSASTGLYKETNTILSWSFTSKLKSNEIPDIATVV
Chain of Follistatin (Homo sapiens) (P19883 whole entry, looked up): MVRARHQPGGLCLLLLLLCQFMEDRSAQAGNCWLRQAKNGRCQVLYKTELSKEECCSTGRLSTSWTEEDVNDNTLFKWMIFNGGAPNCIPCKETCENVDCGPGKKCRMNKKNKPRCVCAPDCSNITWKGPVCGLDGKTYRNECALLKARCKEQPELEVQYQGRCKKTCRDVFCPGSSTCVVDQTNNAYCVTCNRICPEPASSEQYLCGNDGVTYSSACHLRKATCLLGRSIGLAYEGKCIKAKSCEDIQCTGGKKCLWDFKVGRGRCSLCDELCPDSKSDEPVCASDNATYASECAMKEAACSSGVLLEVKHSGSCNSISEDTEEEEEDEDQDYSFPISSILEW

Row | SMILES | composite z-score (Albumin (Bos taurus)) | composite Z-score [1] | composite z-score [2] | composite z-score [3] | composite z-score [4] | composite z-score [5] | composite z-score [6] | composite z-score (Sam68 (KHDRBS1)) | composite z-score [7] | composite z-score [8] | composite z-score [9] | composite z-score [10] | composite z-score [11] | composite z-score [12] | composite z-score [13] | composite z-score [14] | z-score [15] | composite z-score (Lefty1) | composite z-score [16] | z-score [17]
1 | C#CCCCON=C1[C@H]2CCn3c(=O)n([C@@H](CC)c4ccccc4)c(=O)n3[C@H]2[C@H](O)[C@@H]2O[C@H]12 | 0.0481 | -0.15 (inactive) | -0.0918 | -0.0745 | 0.59 | 0.219 | -0.131 | 0.113 | 0.0573 | 0.154 | 0.114 | -0.256 | 0.235 | -0.509 | 0.587 | 0.639 | 0.351 | 0.368 | 0.283 | -0.0508 (inactive)
2 | C=CC[C@@H]1C=C[C@H](ON=C(C)CCN2CCCc3nc(C)c(C)cc32)[C@@H](CO)O1 | -0.858 | 2.94 (inactive) | 0.712 | 0.276 | -0.1 | 0.735 | 0.629 | 1.32 | 1.3 | -0.12 | 0.229 | 0.736 | 0.817 | -0.355 | 1.25 | 1 | 0.289 | 1.16 | -0.205 | 0.949 (inactive)
3 | COc1ccc(COC(=O)NN=C2C[C@@H](O)[C@@H](O)[C@@H]3[C@@H]4C(=O)N(C(C)(C)C)C(=O)[C@@H]4CC[C@@H]23)cc1 | 0.584 | 0.526 (inactive) | 0.136 | -0.167 | 0.346 | 0.685 | 0.31 | 1.14 | 0.59 | 0.632 | 0.839 | 0.656 | -0.14 | 0.874 | 0.542 | 0.247 | -0.367 | 0.548 | 0.608 | 0.137 (inactive)
4 | O=C1[C@H]2[C@H]3[C@H](O)[C@H](O)CC(=NOCc4ccccc4)[C@@H]3CC[C@H]2C(=O)N1c1cccc(Oc2ccccc2)c1 | 0.446 | 0.0894 (inactive) | -0.119 | -0.147 | 0.146 | 0.536 | 0.397 | 1.32 | 0.0204 | 0.335 | 0.695 | 0.452 | 0.0881 | 0.96 | 0.248 | 0.184 | 0.578 | 0.687 | 0.315 | 0.245 (inactive)
5 | CCOC(=O)CCN1C(=O)[C@H]2[C@H]3[C@H](O)[C@H](O)CC(=O)[C@@H]3CC[C@H]2C1=O | 0.206 | -0.778 (inactive) | -0.0448 | -0.12 | 0.494 | 0.696 | -0.732 | 0.81 | 0.514 | 0.729 | 0.591 | 0.843 | -0.0508 | 0.532 | 0.64 | 1.28 | -0.466 | 1.38 | 0.157 | 0.426 (inactive)
6 | O=C1[C@H]2[C@H]3[C@H](O)[C@H](O)CC(=NO[C@@H]4O[C@H](CO)[C@@H](O)[C@H](O)[C@H]4O)[C@H]3CC[C@H]2C(=O)N1C[C@@H]1CCCO1 | -0.011 | 0.274 (inactive) | -0.136 | -0.0101 | -0.408 | -0.686 | 0.041 | 0.155 | 0.109 | -0.391 | -0.0286 | -0.178 | -0.159 | 0.333 | -0.438 | 0.182 | -0.222 | 0.0013 | -0.442 | 0.569 (inactive)
